Settings in all cases: mRNA level, 48 h; actives raise or lower the signal
Read-out in test [1]: Bcl-2 (BAD) gene, BAD (gene 572)
Put plainly: LTEA_HepaRG_BAD: Life Technologies and Expression Analysis (LTEA) Assay for Bcl-2 (BAD) gene using HepaRG (AID 2283469). Summed up: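 Activity values reflect up- or down-regulation of BAD mRNA in human HepaRG hepatic cells treated 48 h in serum-free medium, with eight-point half-log dosing capped at 100 uM and 0.5% DMSO vehicle.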

Read-out in test [2]: Bcl-2 (BAX) gene, BAX (gene 581)
Description: LTEA_HepaRG_BAX: Life Technologies and Expression Analysis (LTEA) Assay for Bcl-2 (BAX) gene using HepaRG (AID 2283470). In short, it runs like this:
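Gene expression measured by Fluidigm qRT-PCR with three housekeeping genes for normalisation. HepaRG cells, plated 48 h beforehand, treated 48 h at up to 100 uM (8-point, half-log) in 0.5% DMSO. Bidirectional fitting versus DMSO.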

Read-out in test [3]: adenosine kinase (ADK) gene, ADK (gene 132)
Description: LTEA_HepaRG_ADK: Life Technologies and Expression Analysis (LTEA) Assay for adenosine kinase (ADK) gene using HepaRG (AID 2283471). In short, it runs like this: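 Following 48 h exposure of HepaRG cells in 0.5% DMSO (top concentration 100 uM, duplicate wells), ADK mRNA induction or suppression was measured by qRT-PCR, normalised to ACTB/GAPDH/POLR2A, and fitted bidirectionally relative to vehicle.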

Read-out in test [4]: Alpha-fetoprotein (AFP) gene, AFP (gene 174)
Description: LTEA_HepaRG_AFP: Life Technologies and Expression Analysis (LTEA) Assay for Alpha-fetoprotein (AFP) gene using HepaRG (AID 2283472). In short, it runs like this:
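AFP transcript measured by TaqMan qRT-PCR with three housekeeping genes for normalization, after 48 h chemical treatment of HepaRG cells (top 100 uM, half-log steps, 0.5% DMSO). Gain or loss fitted against vehicle.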

Read-out in the next test: BCL2L11 (gene 10018)
Put plainly: LTEA_HepaRG_BCL2L11: Life Technologies and Expression Analysis (LTEA) Assay for Bcl-2 (BCL2L11) gene using HepaRG (AID 2283473). In short, it runs like this: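 Cells were plated, cultured 48 h, switched to serum-free induction medium, then dosed in duplicate for 48 h at eight half-log concentrations up to 100 uM. Lysates underwent RNA isolation and TaqMan qRT-PCR; gain or loss versus DMSO was fitted.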

Read-out in test [5]: Apolipoprotein A-V (APOA5) gene, APOA5 (gene 116519)
Put plainly: LTEA_HepaRG_APOA5: Life Technologies and Expression Analysis (LTEA) Assay for Apolipoprotein A-V (APOA5) gene using HepaRG (AID 2283474). Summed up: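 Human liver HepaRG cells are treated 48 h with test chemicals (100 uM top, half-log dilutions, 0.5% DMSO). APOA5 mRNA induction or loss is measured by qRT-PCR relative to vehicle.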

Read-out in test [6]: Apoptosis regulator Bcl-2 (Homo sapiens) (UniProt P10415)
Description: LTEA_HepaRG_BCL2: Life Technologies and Expression Analysis (LTEA) Assay for Bcl-2 gene using HepaRG (AID 2283475). In short, it runs like this:
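qRT-PCR of BCL2 transcript, normalized to three housekeeping genes (ACTB, GAPDH, POLR2A), after 48 h chemical exposure of HepaRG cells; concentrations top 100 uM with half-log dilutions, 0.5% DMSO vehicle, duplicates; changes up or down fitted relative to vehicle.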

Read-out in another test: Caspase-3 (Homo sapiens) (UniProt P42574)
Description: LTEA_HepaRG_CASP3: Life Technologies and Expression Analysis (LTEA) Assay for cysteine-aspartic acid protease (CASP3) using HepaRG (AID 2283477). In short, it runs like this:
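In HepaRG liver cells dosed for 48 h at up to 100 uM (eight-point, duplicate), CASP3 expression changes are scored by qRT-PCR. Activity is fitted in both directions with 0.5% DMSO as baseline.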

Read-out in test [7]: Cytochrome P450 (CYP24A1), CYP24A1 (gene 1591)
Put plainly: LTEA_HepaRG_CYP24A1: Life Technologies and Expression Analysis (LTEA) Assay for Cytochrome P450 (CYP24A1) using HepaRG (AID 2283478). In short, it runs like this: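 Human liver HepaRG cultures receive each chemical for 48 h across an eight-point half-log series topping at 100 uM in 0.5% DMSO. Induction or suppression of CYP24A1 mRNA is scored relative to vehicle after housekeeping-gene normalization.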

Read-out in test [8]: Cytochrome P450 (CYP1A2), CYP1A2 (gene 1544)
Put plainly: LTEA_HepaRG_CYP1A2: Life Technologies and Expression Analysis (LTEA) Assay for Cytochrome P450 (CYP1A2) using HepaRG (AID 2283479). In short, it runs like this: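 Assesses CYP1A2 mRNA in human HepaRG liver cells after 48 h chemical exposure at up to 100 uM. Values come from qRT-PCR with bidirectional curve fitting relative to DMSO.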

Read-out in test [9]: cysteine-aspartic acid protease (CASP8), CASP8 (gene 841)
Description: LTEA_HepaRG_CASP8: Life Technologies and Expression Analysis (LTEA) Assay for cysteine-aspartic acid protease (CASP8) using HepaRG (AID 2283480). In short, it runs like this:
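Concentration-response in duplicate up to 100 uM (half-log steps, 0.5% DMSO) on differentiated HepaRG cultures for 48 h. Expression change of CASP8 mRNA is determined by TaqMan qRT-PCR with housekeeping-gene normalization.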

Read-out in test [10]: Cytochrome P450 (CYP2B6), CYP2B6 (gene 1555)
Description: LTEA_HepaRG_CYP2B6: Life Technologies and Expression Analysis (LTEA) Assay for Cytochrome P450 (CYP2B6) using HepaRG (AID 2283481). In short, it runs like this: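 Using 48 h treatment of HepaRG cells in serum-free induction medium, concentrations spanned half-log steps from 100 uM in 0.5% DMSO vehicle. CYP2B6 mRNA induction or loss is scored by qRT-PCR against DMSO.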

Read-out in test [11]: Cytochrome P450 2C19 (Homo sapiens) (UniProt P33261)
Description: LTEA_HepaRG_CYP2C19: Life Technologies and Expression Analysis (LTEA) Assay for CYP2C19 using HepaRG (AID 2283482). In short, it runs like this: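 Human HepaRG liver cells received test chemicals for 48 h (highest 100 uM, half-log dilutions in 0.5% DMSO). CYP2C19 mRNA induction or loss is read by multiplexed qRT-PCR and fitted in both directions versus vehicle.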

Read-out in another test: CYP2C8 (gene 1558)
Put plainly: LTEA_HepaRG_CYP2C8: Life Technologies and Expression Analysis (LTEA) Assay for CYP2C8 using HepaRG (AID 2283483). Summed up: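 This is a transcriptional endpoint in HepaRG cultures: 48 h exposure, highest concentration 100 uM. CYP2C8 mRNA is quantified by TaqMan qRT-PCR.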

Read-out in another test: CYP2E1 (gene 1571)
Put plainly: LTEA_HepaRG_CYP2E1: Life Technologies and Expression Analysis (LTEA) Assay for CYP2E1 using HepaRG (AID 2283485). Summed up: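 CYP2E1 transcript measured by Fluidigm qRT-PCR against three housekeeping genes in human HepaRG cells treated 48 h (top 100 uM, half-log steps, 0.5% DMSO vehicle). Gain or loss fitted relative to DMSO baseline.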

Read-out in test [12]: Bcl-2 (BID) gene, BID (gene 637)
Put plainly: LTEA_HepaRG_BID: Life Technologies and Expression Analysis (LTEA) Assay for Bcl-2 (BID) gene using HepaRG (AID 2283476). Summed up:
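Duplicate 48 h treatments of HepaRG cells in serum-free induction medium spanned 100 uM downward in half-log steps, 0.5% DMSO. Transcript change quantified by qRT-PCR against three housekeeping genes, fitted up or down versus DMSO.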

Read-out in another test: CYP4A11 (gene 1579)
Description: LTEA_HepaRG_CYP4A11: Life Technologies and Expression Analysis (LTEA) Assay for CYP4A11 using HepaRG (AID 2283486). In short, it runs like this: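 Readout is CYP4A11 mRNA induction or suppression (qRT-PCR, ACTB/GAPDH/POLR2A normalization) in human HepaRG cells after 48 h chemical treatment, concentrations to 100 uM in 0.5% DMSO, fitted bidirectionally against vehicle.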

Read-out in another test: CYP2C9 (gene 1559)
Description: LTEA_HepaRG_CYP2C9: Life Technologies and Expression Analysis (LTEA) Assay for CYP2C9 using HepaRG (AID 2283484). Summed up:
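Eight-point concentration-response (highest 100 uM, half-log dilutions) in HepaRG cells for 48 h; CYP2C9 expression by qRT-PCR normalized to ACTB, GAPDH, POLR2A. Bidirectional fit, DMSO baseline.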

Read-out in test [13]: Cytochrome P450 3A4 (Homo sapiens) (UniProt P08684)
Description: LTEA_HepaRG_CYP3A4: Life Technologies and Expression Analysis (LTEA) Assay for CYP3A4 using HepaRG (AID 2283487). Summed up:
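In a human hepatic line (HepaRG), duplicate wells were treated 48 h with up to 100 uM chemical in half-log dilutions. Endpoint: CYP3A4 mRNA induction or loss relative to 0.5% DMSO vehicle, by qRT-PCR.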

The source made the active and inactive calls. Rule for the calls: active = hit-call score of the fitted dose curve at least 0.9, where 1 is the maximum; inactive = score below 0.9.

Sequence of Cytochrome P450 2C19 (Homo sapiens) (P33261 whole entry, looked up): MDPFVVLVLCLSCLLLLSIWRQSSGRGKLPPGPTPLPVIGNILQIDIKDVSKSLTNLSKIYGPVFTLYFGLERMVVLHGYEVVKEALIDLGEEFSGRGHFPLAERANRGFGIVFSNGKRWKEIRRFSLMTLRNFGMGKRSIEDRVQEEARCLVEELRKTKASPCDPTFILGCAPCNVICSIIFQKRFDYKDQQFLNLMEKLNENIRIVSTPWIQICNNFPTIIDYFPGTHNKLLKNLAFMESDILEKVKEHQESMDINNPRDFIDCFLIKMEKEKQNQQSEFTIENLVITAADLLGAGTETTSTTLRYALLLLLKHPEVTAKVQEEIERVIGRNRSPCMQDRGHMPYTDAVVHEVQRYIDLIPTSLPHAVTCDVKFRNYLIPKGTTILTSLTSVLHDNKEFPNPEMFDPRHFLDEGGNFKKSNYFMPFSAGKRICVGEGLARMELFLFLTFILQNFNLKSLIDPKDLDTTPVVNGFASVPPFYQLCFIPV
Sequence of Caspase-3 (Homo sapiens) (P42574 whole entry, looked up): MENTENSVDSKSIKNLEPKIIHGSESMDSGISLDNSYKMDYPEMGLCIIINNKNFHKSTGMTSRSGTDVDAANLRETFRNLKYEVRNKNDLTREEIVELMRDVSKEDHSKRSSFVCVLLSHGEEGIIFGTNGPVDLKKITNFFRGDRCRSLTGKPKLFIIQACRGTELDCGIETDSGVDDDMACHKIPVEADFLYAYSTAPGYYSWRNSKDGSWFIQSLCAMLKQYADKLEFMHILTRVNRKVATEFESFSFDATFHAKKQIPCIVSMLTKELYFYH
Sequence of Cytochrome P450 3A4 (Homo sapiens) (P08684 whole entry, looked up): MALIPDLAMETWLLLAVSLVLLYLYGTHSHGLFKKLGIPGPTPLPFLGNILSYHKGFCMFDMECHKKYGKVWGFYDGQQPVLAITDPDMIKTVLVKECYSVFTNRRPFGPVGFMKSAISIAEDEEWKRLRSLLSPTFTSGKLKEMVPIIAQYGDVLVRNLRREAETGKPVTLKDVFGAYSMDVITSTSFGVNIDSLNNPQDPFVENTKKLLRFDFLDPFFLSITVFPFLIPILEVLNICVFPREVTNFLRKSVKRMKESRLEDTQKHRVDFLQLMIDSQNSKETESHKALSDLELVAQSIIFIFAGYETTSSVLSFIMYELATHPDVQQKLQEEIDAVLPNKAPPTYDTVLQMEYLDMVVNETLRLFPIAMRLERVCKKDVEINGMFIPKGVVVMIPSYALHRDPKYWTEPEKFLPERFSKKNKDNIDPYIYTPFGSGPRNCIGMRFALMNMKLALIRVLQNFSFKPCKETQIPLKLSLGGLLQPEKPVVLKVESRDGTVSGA
Sequence of Apoptosis regulator Bcl-2 (Homo sapiens) (P10415 whole entry, looked up): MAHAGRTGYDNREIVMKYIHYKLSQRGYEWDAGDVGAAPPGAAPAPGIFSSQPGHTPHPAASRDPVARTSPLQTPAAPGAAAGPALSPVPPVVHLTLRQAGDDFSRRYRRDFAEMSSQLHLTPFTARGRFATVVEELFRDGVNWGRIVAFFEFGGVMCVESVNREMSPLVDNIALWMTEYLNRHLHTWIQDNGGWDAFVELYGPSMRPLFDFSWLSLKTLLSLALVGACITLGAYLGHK

As for `CCCCC(CC)COC(=O)c1ccccc1C(=O)O` (stereo not drawn), the molecule was classed as inactive (in test [1]; in test [2]; in [3]; in test [4]; with BCL2L11 (gene 10018); in test [5]). For the same molecule, the result (in test [6]; with Caspase-3 (Homo sapiens); in test [7]; in test [8]; in test [9]; in test [11]) was inactive. Also, the molecule was called inactive with CYP2C8 (gene 1558). Further, the concentration at half-maximal activity (AC50) in test [10] is 29.1 µM (active); in the test with CYP2E1 (gene 1571) it was 76.7 µM (active).

For the molecule `CC(=O)S[C@@H]1CC2=CC(=O)CC[C@]2(C)[C@H]2CC[C@@]3(C)[C@@H](CC[C@@]34CCC(=O)O4)[C@H]12`, the molecule was called inactive (in [1]; in test [2]; with BCL2L11 (gene 10018); in test [6]; in test [12]; in [7]). In test [9], the outcome was inactive. Moreover, the AC50 in test [3] is 50 µM (active); in test [4], 43.4 µM (active); in test [5] it was 61.8 µM (active); with Caspase-3 (Homo sapiens), 50 µM (active); in [10] it was 52.6 µM (active); in [11] it was 78.3 µM (active). For the same molecule, the figures for the AC50 with CYP2C8 (gene 1558), with CYP2E1 (gene 1571) and with CYP4A11 (gene 1579) were 82.1 µM (active), 63 µM (active) and 51.8 µM (active), respectively.

On to `COCCO`, for which the molecule was called inactive (in test [1]; in test [2]; in [3]; in [4]; with BCL2L11 (gene 10018); in test [5]). In addition, the molecule was classed as inactive (in [6]; in [12]; with Caspase-3 (Homo sapiens); in test [7]; in test [8]; in [9]). The call (in test [10]; in test [11]; with CYP2C8 (gene 1558); with CYP2C9 (gene 1559); with CYP2E1 (gene 1571); in [13]) was inactive.

On to `C#C[C@]1(O)CC[C@H]2[C@@H]3CCC4=CC(=O)CC[C@@H]4[C@H]3CC[C@@]21CC`, for which the molecule was called inactive (in [1]; in test [2]; in test [3]; in [4]; with BCL2L11 (gene 10018); in test [5]). Besides, the outcome (in [6]; with Caspase-3 (Homo sapiens); in test [7]; in test [8]; in test [9]; in test [10]) was inactive. Further, the molecule was called inactive (in the test with CYP2C8 (gene 1558); in test [13]). For the same molecule, the AC50 was 5.47 µM (active) in test [11], 0.00149 µM (active) with CYP2E1 (gene 1571) and 0.0276 µM (active) with CYP4A11 (gene 1579).

Turning to `COC(=O)c1ccc(I)cc1S(=O)(=O)NC(=O)Nc1nc(C)nc(OC)n1`, the outcome (in [1]; in [2]; in test [3]; in test [4]; with BCL2L11 (gene 10018); in [5]) was inactive. For the same molecule, the call (in [6]; in test [12]; with Caspase-3 (Homo sapiens); in test [7]; in [9]; in test [10]) was inactive. Moreover, the molecule was called inactive (in test [11]; with CYP2C8 (gene 1558); in the test with CYP2E1 (gene 1571)). The AC50 was 50 µM (active) in test [8] and 29.3 µM (active) in [13].

These data come from PubChem BioAssay (EPA / NIEHS).
